Bioassay records deposited in PubChem by NMMLSC.
RPL19A TOR yeast – RPL19A-GFP expression modulators in yeast, primary screen, cell-based, S. cerevisiae, multiplex flow cytometry, MLPCN; S. cerevisiae RPL19A-GFP strain, 3 h; stronger effect = lower value; hit rate 0.3% among 330,000; AID 2025, 2009; percent response vs DMSO, % at 10 µM;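 active means percent response vs DMSO below 50%; inconclusive means fewer than 70 events counted for the yeast strain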;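 further: median channel GFP fluorescence of the barcoded RPL19A-GFP strain; lower means less RPL19A-GFP as with rapamycin TOR inhibition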
Efflux pump inh – inhibitors of Candida efflux pumps in yeast, primary screen, S. cerevisiae, Nile Red, multiplex; S. cerevisiae Candida pump triplex; inhibition, % at 10 µM; hit rate 0.44% among 330,000;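 active means plate passing quality check with inhibition over a set limit, or well fluorescence over plate mean plus 4 SD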;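 further: Nile Red retained in pooled yeast measured as flow cytometry median fluorescence; higher means more Nile Red kept so more efflux inhibition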
CIT2-GFP yeast – modulators of CIT2-GFP expression in yeast, primary screen, S. cerevisiae, GFP fusion, multiplex flow cytometry, MLPCN library. S. cerevisiae CIT2-GFP strain, 3 h; 100 means same as DMSO wells. GFP response vs DMSO, % at 10 µM. hit rate 0.065% among 320,000. AID 2029, 2009;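 active means GFP response relative to DMSO above a set limit, near the screen mean plus 3 SD, cut at about 150% in these data; inconclusive means Fewer than 70 cells measured for a yeast strain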;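 further: ratio of well median GFP fluorescence to mean of DMSO wells on the plate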
MEP2 TOR yeast – modulators of MEP2-GFP levels in yeast, primary screen, S. cerevisiae, multiplex flow cytometry, MLPCN library. S. cerevisiae MEP2-GFP strain, 3 h; 100% = DMSO control level. GFP response vs DMSO, % at 10 µM. hit rate 0.51% among 330,000;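 active means GFP response versus DMSO above a set limit, roughly screen mean plus 3 SD, cut at about 180% in these data; inconclusive means fewer than 70 cells counted for a yeast strain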;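 further: median GFP fluorescence of the barcode-gated MEP2-GFP cells per well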
AGP1-GFP MLPCN – modulators of AGP1-GFP expression in yeast TOR pathway, primary screen, cell-based, multiplex flow cytometry, S. cerevisiae, MLPCN library; 3 h; GFP as percent of DMSO wells; GFP response vs DMSO, % at 10 µM; hit rate 0.02% among 320,000; AID 2066, 2009;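 active means GFP response relative to DMSO above a set limit, near screen average plus 3 SD, cut at about 150% in these data; inconclusive means fewer than 70 cells counted for the yeast strain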;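 further: median GFP channel fluorescence of the gated AGP1 strain per well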
LAP4 TOR yeast – modulators of LAP4-GFP expression in yeast, primary screen, S. cerevisiae, multiplex flow cytometry, MLPCN library | 3 h; median GFP as percent of DMSO wells | GFP response vs DMSO, % at 10 µM | hit rate 0.34% among 320,000 | AID 2023, 2009;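 active means GFP response vs DMSO above a set limit, about the screen mean plus 3 SD, cut at about 150% in these data; inconclusive means under 70 cell events counted for the yeast strain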
LAP4-GFP pick2 – LAP4-GFP expression modulators in yeast, confirmation, cell-based, second cherry pick, flow cytometry; shares compounds with LAP4 TOR yeast; S. cerevisiae LAP4-GFP strain, 3 h; GFP response vs DMSO, % at 10 µM; hit rate 20% among 590; AID 2621, 2010;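 active means GFP signal as percent of the solvent control above about 150%, meaning raised reporter expression, limit read from the data; inconclusive means fewer than 70 cells counted in the well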
MEP2 cherry2 – modulators of MEP2-GFP levels in yeast, confirmation, S. cerevisiae, flow cytometry GFP, second cherry picks; shares compounds with LAP4 TOR yeast; S. cerevisiae MEP2-GFP strain, 3 h; GFP response vs DMSO, % at 10 µM; hit rate 10% among 590; AID 2622, 2010;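 active means GFP signal above 150% of the solvent control wells, that is a rise of more than half; inconclusive means fewer than 70 yeast cells counted in the well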;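 further: median channel GFP fluorescence of all gated yeast cells per well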
RPL19A-GFP pick2 – RPL19A-GFP modulators in TOR pathway yeast, confirmation, cell-based, S. cerevisiae, flow cytometry, second cherry pick; hit rate 3% among 590; GFP response vs DMSO, % at 10 µM; shares compounds with LAP4 TOR yeast; AID 2623, 2010; S. cerevisiae RPL19A-GFP strain, 3 h; stronger effect = lower value; 100% means same as DMSO wells;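 active means under 65% GFP response relative to DMSO; inconclusive means yeast strain with under 70 measured events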;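 further: median GFP channel fluorescence per well over the all cells gate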
CIT2-GFP pick2 – modulators of CIT2-GFP expression in yeast, confirmation, flow cytometry, second cherry pick, single plex | shares compounds with LAP4 TOR yeast | S. cerevisiae CIT2-GFP strain, 3 h; DMSO control wells read 100% | GFP response vs DMSO, % at 10 µM | hit rate 8% among 590 | AID 2624, 2010;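 active means GFP response vs DMSO above about 150%, limit read from the data; inconclusive means fewer than 70 events counted for a yeast strain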;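 further: median green fluorescence per well over all gated yeast cells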
AGP1-GFP pick2 – AGP1-GFP expression modulators, hit retest, confirmation, cell-based, flow cytometry, S. cerevisiae, cherry pick set 2. shares compounds with LAP4 TOR yeast. S. cerevisiae AGP1-GFP strain, 3 h. percent response vs DMSO, % at 10 µM. 590 tested, under 10 active. AID 2643, 2010;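 active means over 150 percent of DMSO response; inconclusive means yeast strain measured with under 70 events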;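 further: median GFP channel fluorescence over all cells without mother daughter split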
s288c autofluor – compound autofluorescence in yeast s288c, dose response, artefact control for yeast TOR pathway GFP screen, s288c strain; AID 2757, 2010; shares compounds with LAP4 TOR yeast; S. cerevisiae s288c, 520 nm autofluorescence, flow cytometry, 3 h; stronger effect = higher value; zero means same as solvent-only cells; fluorescence change (kMESF span) at 33 µM; 610 tested, under 10 active;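 active means fluorescence span over the dose series, or activity score, above about 33, limit read from the data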
Large screens that a line does not name were inactive (follow-up assays come after a bar, where shown); [ ] = another dose, or the depositor's remark. This is a sample that favours compounds with a hit; in the whole collection about 1.3% have one here.

C=CCn1c(SCC(=O)NC(=O)NCC(C)C)nnc1C1CCCCC1	MEP2 TOR yeast 527.1[may fluoresce violet] (no result: CIT2-GFP yeast)
Cn1nc(CC(=O)Nc2ncc(Br)s2)c2ccccc2c1=O	none | LAP4-GFP pick2 inactive | MEP2 cherry2 inactive | RPL19A-GFP pick2 inactive | CIT2-GFP pick2 inactive | AGP1-GFP pick2 inactive
COc1ccccc1C(=O)Nc1ccc(Br)cc1C	LAP4 TOR yeast 187.8 | LAP4-GFP pick2 inactive | MEP2 cherry2 inactive | RPL19A-GFP pick2 inactive | CIT2-GFP pick2 inactive | AGP1-GFP pick2 inactive
COc1ccc(N/N=C(\C#N)C(N)=O)cc1	LAP4 TOR yeast 165.3 | s288c autofluor inactive
COC(=O)c1cc(-c2ccc(Br)cc2)c2c(=O)n(C)c(=O)n(C)c2n1	none
COc1cc(/C=C/c2ccc3c(Br)cc(Br)c(O)c3n2)ccc1O	LAP4 TOR yeast 163.8 | s288c autofluor inactive
CS(=O)(=O)N1N=C(c2ccccc2)CC1c1ccc2c(c1)OCO2 (configuration not stated)	CIT2-GFP yeast 242.9, MEP2 TOR yeast 305.1, LAP4 TOR yeast 243.4 | s288c autofluor 82.7
Cc1c(NC(=O)C(C)Sc2n[nH]c(N)n2)c(=O)n(-c2ccccc2)n1C (configuration not stated)	CIT2-GFP yeast 170.0, MEP2 TOR yeast 647.5, LAP4 TOR yeast 195.9 | LAP4-GFP pick2 inactive | MEP2 cherry2 inactive | RPL19A-GFP pick2 inactive | CIT2-GFP pick2 inactive | AGP1-GFP pick2 inactive
CC(C)C(=O)N1CCC2(CC1)Oc1ccc(Cl)cc1C(=O)C21CC(c2ccccc2)=NO1 (configuration not stated)	none
O=c1oc2ccccc2n1Cc1ccccc1F	none
COc1cc2c(-c3ccccc3)c(C)oc2cc1/C=N/NC(N)=S	none
Cc1cc(NC(=O)CSc2ccc(-c3ccc(Br)cc3)nn2)no1	none
Cc1ccc(S(=O)(=O)N2CCCN(C(=O)CNC(=O)c3cccc(C)c3)CC2)cc1	none
Cc1ccc(C(=O)/C=C\C(=O)c2ccc(C)cc2)cc1	LAP4 TOR yeast 167.5 | LAP4-GFP pick2 inactive | MEP2 cherry2 inactive | RPL19A-GFP pick2 inactive | CIT2-GFP pick2 inactive | AGP1-GFP pick2 inactive
